# According to PubChem BioAssay (NCATS):
# Records with an inconclusive call do not appear. A call without a number means that no potency is given here. Unmarked numbers belong to inactive results. Active and inactive are the calls of the source. The call rests on the fitted dose curve; in most records, active means well fitted curve in the direction sought with a large enough effect; inconclusive means small, poorly fitted or top-dose-only effect, or another doubt; inactive means no such curve, though single readings can be large; an effect the other way counts as inactive or inconclusive.
# Tests used:
# [1] = molecular target: Aldehyde dehydrogenase, mitochondrial (Homo sapiens) (UniProt P05091); test: qHTS for Inhibitors of the Aldehyde Dehydrogenase Family (ALDH2) Primary screen (AID 2061308); further: nearly all actives have a fitted effect of over 55% in size
# [2] = molecular target: Retinaldehyde dehydrogenase 3 (Homo sapiens) (UniProt P47895); test: qHTS for Inhibitors of the Aldehyde Dehydrogenase Family (ALDH1A3) Primary screen (AID 2061315)
SMILES,Potency [1],Potency [2],"activity change, negative = inhibition [1]","activity change, negative = inhibition [2]"
O=C(OCC#CCSc1nnc(-c2cccs2)o1)c1ccc(F)cc1,inactive,inactive,,
COc1ccccc1NC(=O)c1cc(-c2ccc(C)c(C)c2)nc2ccccc12,inactive,inactive,,
Cc1cnc(-c2ccccc2C(C)C)nc1N(C)Cc1ccc(-c2cccnc2)cc1,inactive,inactive,,
O=C(Cc1ccc2ccccc2c1)Nc1nnc(-c2ccncc2)s1,inactive,inactive,,
O=S(=O)(NC1CCN(S(=O)(=O)c2ccc3c(c2)OCCO3)CC1)c1c(F)cccc1F,inactive,inactive,,
COc1cccc(C2C(C#N)=C(NC(=O)CCc3ccccc3)Oc3ccc4ccccc4c32)c1 (configuration not stated),inactive,inactive,,
CN(C)CC(=O)NC1CCCc2c1cnn2-c1ccc(F)cc1F (configuration not stated),inactive,inactive,,
O=C(NCCCn1ccnc1)c1nn2c(C(F)(F)F)cc(-c3ccc(Br)cc3)nc2c1Cl,inactive,inactive,,
NC(=O)C1CCN(c2nc(-c3cccc(N)c3)cs2)CC1,inactive,inactive,,
Nc1cc(NC(=O)Nc2nnc(-c3ccncc3)s2)ccc1Cl,inactive,inactive,,
O=C(OCC#CCSc1nnc(-c2cccc3ccccc23)o1)c1ccc(C(F)(F)F)cc1,inactive,inactive,,
CC(=O)NC(c1ccco1)c1cc(F)c2cccnc2c1O (configuration not stated),inactive,inactive,,
CC1=C(C(=O)c2ccccc2)C(c2ccccc2Cl)N=C(Nc2nc3ccccc3o2)N1 (configuration not stated),inactive,inactive,,
O=C(CNC(=O)c1ccc(Cl)c(C(F)(F)F)c1)OC(C(=O)Nc1cc(C(F)(F)F)ccc1Cl)c1ccccc1 (configuration not stated),inactive,inactive,,
CC(=O)NC(c1cc(Cl)c2cccnc2c1O)C1CC1 (configuration not stated),inactive,inactive,,
CCCCNC(=S)NCCCN(Cc1ccc(Cl)c(Cl)c1)c1ccc(Br)cn1,inactive,inactive,,
COc1ccc(CC(=O)Nc2nc(-c3ccc4c(c3)CCN4C(=O)c3ccccc3C)c(C)s2)cc1,inactive,inactive,,
CC(=O)c1ccc(N2CCN(S(=O)(=O)c3ccc4c(c3)OCC(=O)N4)CC2)cc1,inactive,inactive,,
Cn1nnnc1Sc1ncnc2scc(-c3cccc(S(C)(=O)=O)c3)c12,inactive,inactive,,
CNc1oc(-c2cccs2)nc1C#N,inactive,inactive,,
Cc1cc(C)nc(NC(=S)N2CCN(c3ncnc4sccc34)CC2)c1,inactive,inactive,,

SMILES,Potency [1],Potency [2],"activity change, negative = inhibition [1]","activity change, negative = inhibition [2]"
Cc1cc(C)nc(NC(=S)N2CCN(c3nnc(C(F)(F)F)s3)CC2)c1,inactive,inactive,,
CNc1nccc(-c2cccc3ccccc23)n1,inactive,inactive,,
Cc1c(P(=S)(c2ccccc2)c2ccccc2)[n+]2ccccc2n1CCc1ccccc1,inactive,inactive,,
COc1cccc(C2C(C#N)=C(NC(=O)NCc3ccccc3)Oc3ccc4ccccc4c32)c1 (configuration not stated),inactive,inactive,,
O=C(O)c1ccc(-c2cccc(-c3nn4c(=O)cc(N5CCNCC5)nc4s3)c2)cc1,inactive,inactive,,
COc1ccc(-c2ccc3nnc(-c4ccccc4OC)n3n2)cc1OC,inactive,inactive,,
Cc1ccc(S(=O)(=O)Nc2cnccc2C(=O)Nc2nc(-c3ccc(Oc4ccccc4)cc3)cs2)cc1,inactive,inactive,,
N#Cc1c(-c2ccc(OCCOCCOCCN)cc2)no[n+]1[O-],inactive,inactive,,
COc1cccc(C2c3c(ncn(-c4cccc(Cl)c4)c3=N)Oc3ccc4ccccc4c32)c1 (configuration not stated),inactive,inactive,,
CC1(C)CCc2cc(S(=O)(=O)N3CCN(S(=O)(=O)c4c(F)cccc4F)CC3)ccc2O1,inactive,inactive,,
O=C(Nc1nnc(-c2ccco2)o1)c1ccc(Cl)c(Cl)c1,inactive,inactive,,
COc1ccc(NC(=O)c2cnn3c(C)cc(C)nc23)cc1Cl,inactive,inactive,,
CCN(CC)CCCn1c(-c2ccccc2)nc2c(NCc3ccccc3)nc(C)nc21,inactive,inactive,,
Cc1cc(S(=O)(=O)Nc2cnccc2C(=O)Nc2nc(-c3ccccc3)cs2)c(C)o1,inactive,inactive,,
CCN(CC)c1ccc(NC(=O)CN(C)Cc2c(O)ccc3ccccc23)cc1,inactive,inactive,,
c1nc(N2CCNCC2)c2cc(-c3ccc4c(c3)OCO4)ccc2n1,inactive,inactive,,
Cc1nc(Nc2ccccc2)c2nc(-c3ccccc3)n(CCCN3CCCCC3C)c2n1 (configuration not stated),inactive,inactive,,
C=C1C(=O)O[C@@H]2C[C@@]3(C)CCCC(=C)[C@]3(O)C[C@H]12,inactive,inactive,,
Cc1ccc(NC(=O)Nc2nnc(-c3ccncc3)s2)cc1C,inactive,inactive,,
Cc1nnc(-c2cnn(C)c2N)o1,inactive,inactive,,
CC(=O)C1CCN(c2ncc(-c3ccc4c(c3)OCCCO4)s2)CC1,inactive,inactive,,

SMILES,Potency [1],Potency [2],"activity change, negative = inhibition [1]","activity change, negative = inhibition [2]"
Cc1nc(NCc2ccccc2)c2nc(-c3ccccc3)n(CC3CCN(C)CC3)c2n1,inactive,inactive,,
C[C@H]1CC[C@@]2(OC1)O[C@H]1CC3C4CC[C@H]5C[C@@H](O)CC[C@]5(C)C4=CC(=O)[C@]3(C)[C@H]1[C@@H]2C (some centres not stated),inactive,inactive,,
Oc1ccc(CNc2nccc3ccccc23)c2cccnc12,inactive,inactive,,
C[C@@H]1CC[C@]2(C)C(C[C@@H](O)[C@H](O)[C@]23CO3)[C@@]1(C)CCc1ccoc1 (some centres not stated),inactive,inactive,,
COC1CC(O[C@H]2CC[C@]3(C)C4CC[C@@]5(C)C(=O)[C@]4(CC[C@@H]3C2)CC[C@@H]5C2=CC(=O)OC2)OC(C)C1OC1OC(COC2OC(CO)C(O)C(O)C2O)C(O)C(O)C1O (some centres not stated),inactive,inactive,,
Cc1ccc(S(=O)(=O)Nc2cc(Br)ccc2C(=O)Nc2nc(-c3ccccc3)cs2)cc1,inactive,inactive,,
COc1ccc(C2Nc3ccccc3C(=O)N2Cc2ccco2)cc1COc1c(C)cccc1C (configuration not stated),inactive,inactive,,
Cc1cc(C)nc(NC(=S)N2CCN(c3cccc(OC(F)F)c3)CC2)c1,inactive,inactive,,
COc1cccc(CNc2ccc(S(=O)(=O)Nc3nccs3)cc2)c1,inactive,inactive,,
Cc1ccc(CNc2ncnc3ccc(-c4ccoc4C)cc23)o1,inactive,inactive,,
CCNC(=O)c1ccc(-c2ccc3ncnc(NCc4ccc(C)o4)c3c2)o1,inactive,inactive,,
O=[S+]1([O-])N=C(Oc2cccnc2)c2ccccc21,inactive,inactive,,
CCOC(=O)c1ccc(-c2ccc3ncnc(NCc4ncc[nH]4)c3c2)o1,inactive,inactive,,
CC1(C)CC[C@]2(C(=O)O[C@@H]3O[C@H](CO[C@@H]4O[C@H](CO[C@@H]5O[C@H](CO)[C@H](O)[C@H](O)[C@H]5O)[C@@H](O)[C@H](O)[C@H]4O)[C@@H](O)[C@H](O[C@@H]4O[C@H](CO)[C@@H](O)[C@H](O)[C@H]4O)[C@H]3O)[C@H](O)C[C@]3(C)C(=CCC4[C@@]5(C)CC[C@H](O[C@@H]6OC[C@@H](O)[C@H](O)[C@H]6O)[C@@](C)(C(=O)O)C5CC[C@]43C)[C@@H]2C1 (some centres not stated),,,13.7% [at 11.2 µM],11.1% [at 11.2 µM]
CCOc1ccc(-c2csc(N3CCC(C(N)=O)CC3)n2)cc1,inactive,inactive,,
COc1ccc(C2Nc3ccccc3C(=O)N2Cc2ccc(C)o2)cc1COc1c(C)cccc1C (configuration not stated),inactive,inactive,,
Cc1cc(C)n2ncc(C(=O)Nc3ccc(C(C)(C)C)cc3)c2n1,inactive,inactive,,
Cn1c2cc(Br)sc2c2cnn(Cc3c(F)cccc3F)c(=O)c21,inactive,inactive,,
CC[C@H](C)[C@H](NC(=O)[C@H]([C@@H](C)CC)N(C)C(C)=O)C(=O)N[C@H](C(=O)N[C@@H](CC(C)C)C(=O)[C@@]1(C)CO1)[C@@H](C)O,inactive,inactive,,
COc1ccc(C[C@H](N)C(=O)N[C@@H]2[C@H](O)[C@H](n3cnc4c(N(C)C)ncnc43)O[C@@H]2CO)cc1,inactive,inactive,,
CCOC(=O)c1ccc(-c2ccc3ncnc(NCc4csc(C)n4)c3c2)o1,inactive,inactive,,

SMILES,Potency [1],Potency [2],"activity change, negative = inhibition [1]","activity change, negative = inhibition [2]"
Cc1ccc(OCCn2c(CCN(C)C(=O)C3CCCCC3)nc3ccccc32)cc1,inactive,inactive,,
CCCN(CCC)C(=O)C(CCC(=O)OCCCN1CCN(CCOC(=O)Cc2c(C)n(C(=O)c3ccc(Cl)cc3)c3ccc(OC)cc23)CC1)NC(=O)c1ccccc1 (configuration not stated),inactive,inactive,,
NC(=O)Nc1cc(-c2ccc(CN3CCOCC3)c(F)c2)sc1C(=O)N[C@H]1CCCNC1,inactive,inactive,,
O=c1c2ccccc2nc2sc(NCc3ccc(Cc4ccccc4)cc3)nn12,inactive,inactive,,
O=C1NS(=O)(=O)C(c2ccccc2)C1c1ccccc1 (configuration not stated),inactive,inactive,,
COc1ccccc1N1C(=O)c2ccccc2C1=O,inactive,inactive,,
Oc1ccc(CCc2c(F)cccc2F)c2cccnc12,inactive,inactive,,
O=C(O)c1ccc(O)c2ncccc12,inactive,inactive,,
Cc1cnc(-c2ccccc2CO)nc1NCc1ccc(-c2cccnc2)cc1,inactive,inactive,,
Cc1cc(NS(=O)(=O)c2ccc(NC(=O)Cc3ccc(C)c(F)c3)cc2)no1,inactive,inactive,,
FC(F)(F)c1ccc(CSc2nc3ncc(Br)cc3[nH]2)cc1,inactive,inactive,,
O=C1CCCC2=C1C(c1[nH]ncc1Cl)N=C(Nc1nc3c(Br)cccc3o1)N2 (configuration not stated),inactive,inactive,,
CCCn1c(-c2ccc(F)cc2)nc2c(NCCN(CC)CC)nc(C)nc21,inactive,inactive,,
CCCCN1C(=O)c2ccccc2C1=O,inactive,inactive,,
Cc1ccc(OCCn2c(CCNC(=O)/C=C/c3cccc(Br)c3)nc3ccccc32)cc1,inactive,inactive,,
Cc1cc(CNc2ncnc3ccc(-c4ccc5c(c4)OCO5)cc23)c(C)o1,inactive,inactive,,
COc1ccccc1C(=O)NCCc1nc2ccccc2n1CCOc1ccc(C)cc1,inactive,inactive,,
C=C1C(=O)O[C@H]2[C@H]1CC/C(C)=C/CC[C@@]1(C)O[C@@H]21,inactive,inactive,,
